# Pf growth 96h – P. falciparum growth inhibition at 96 hour, primary screen for plastid delayed-death inhibitors | P. falciparum luciferase reporter growth, 96 h | Potency, µM (titrated, usually from 28.7 µM), usual class: inhibitors | 6.9% of 320,000 active | AID 504834
#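 Compounds incubated with erythrocytes infected by luciferase-expressing P. falciparum (2% hematocrit, 0.05% parasitemia final) for 96 hours, 37 C in 5% CO2. Growth inhibition scored as decreased luciferase luminescence.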
# AMA1 RON2 block – inhibitors of Plasmodium falciparum AMA1-RON2 interaction | AlphaScreen AMA1-biotinylated RON2 peptide binding | Potency, µM (doses to about 58.2 µM), hits mostly inhibitors | 0.2% of 360,000 active | AID 720542; further: nearly all actives have a fitted effect of over 45% in size
#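 AMA1 (3D7) with his tag at 25 nM final met compounds first, then biotinylated RON2 peptide at 25 nM; detection used donor plus acceptor beads, 10 µg/mL apiece, read by AlphaScreen after 30 min at room temperature.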
# Cycloheximide cs – counter-screen for Shiga toxin inhibitors: cycloheximide protein synthesis inhibition. max response, %. AID 2314. cell reporter, cycloheximide protein synthesis inhibition counterscreen. 12% of 300,000 active; in the data active means max response mostly above about 13%, no sharp cut-off; inactive means mostly below about 14%; further: read at 38.3 µM for the half of the compounds with a filed dose
# Shiga inhibitor – Shiga toxin inhibition | Vero cells, Shiga toxin protein synthesis inhibition reporter | AID 2315 | 9.2% of 290,000 active | inhibition, % at 38.7 µM; in the data active means inhibition mostly above about 28%, no sharp cut-off; inactive means mostly below about 43%
# Pf growth 48h – P. falciparum growth inhibition at 48 hours (one generation); P. falciparum luciferase growth in erythrocytes, 48 h; Potency, µM (series often up to 28.7 µM), hits mostly inhibitors; 5.9% of 310,000 active
#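 Luciferase-expressing P. falciparum in infected erythrocytes (2% hematocrit, 0.1% parasitemia final) in RPMI 1640/0.5% Albumax were exposed to compound for 48 hours at 37 C, 5% CO2; growth read as luminescence.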
# SARS PLP yeast – blocks SARS-CoV papain-like protease in a yeast assay. S. cerevisiae expressing SARS-CoV PLpro, growth rescue. Potency, µM (titrated, usually from 32.9 µM), hits mostly activators. AID 485353. 0.19% of 330,000 active; calls by dose curve; further: nearly all actives have a fitted effect of over 55% in size
# Numbers stand for hits; - = inactive; ? = inconclusive; . = not tested or not shown; [ ] = another dose, or the depositor's remark. Sampled rows, rich in hits. Any-hit rate of the full collection: about 19%. Unless noted, the call rests on the fitted dose curve; in most records, active means well fitted curve in the direction sought with a large enough effect; inconclusive means small, poorly fitted or top-dose-only effect, or another doubt; inactive means no such curve, though single readings can be large; an effect the other way counts as inactive or inconclusive.
SMILES,Pf growth 96h,AMA1 RON2 block,Cycloheximide cs,Shiga inhibitor,Pf growth 48h,SARS PLP yeast
O=C1CC(c2ccccc2)Oc2ccccc21 (stereo not given),.,-,.,.,.,.
COc1cccc(OC)c1C(=O)Nc1cc2c(cc1N1CCOCC1)n(C)c(=O)n2C,?,-,-,-,8.3µM,-
CC1(C(=O)NS(=O)(=O)c2cccc(OC(F)F)c2)CCN1C(=O)c1ccco1 (stereo not given),.,-,.,.,.,.
COC(=O)N(NC(=O)C(O)(CCC(C)C)CCC(C)C)c1ccccc1,?,-,-,-,-,?
COC(=O)C1=C(c2ccc(F)cc2OCc2ccccc2)C[C@@H]2CC[C@H]1N2C(=O)NCc1ccccc1Br,1.3µM,-,.,.,4.1µM,-
O=C(Nc1cccnc1)c1ccc([N+](=O)[O-])s1,?,-,.,.,5.2µM,-
CCOC(=O)c1csc(NC(=O)c2ccc(S(=O)(=O)N(C)C)cc2)n1,-,-,-,-,-,-
O=C(COC(=O)c1ccc([N+](=O)[O-])cc1Cl)Nc1cccnc1Cl,-,-,.,.,-,-
CCc1nccn1S(=O)(=O)c1ccc(Br)cc1Br,0.928µM,-,-,-,-,-
O=C(NCC1CCCO1)c1cc(NS(=O)(=O)c2cccs2)cc(NS(=O)(=O)c2cccs2)c1 (stereo not given),-,-,-,-,-,-
Cc1cc(NC(=O)c2sc(Nc3ccc(F)cc3)nc2N)no1,-,-,28,-,-,-
O=C(COc1ccccc1)N=C1SC2CS(=O)(=O)CC2N1c1ccccc1 (stereo not given),-,-,-,-,-,-
Cc1ccccc1/C=C1\SC(=S)N(/N=C/c2cc([N+](=O)[O-])ccc2O)C1=O,-,-,-,-,-,?
O=C(Cn1ncc2c3ccccc3n(Cc3ccc(F)cc3)c2c1=O)N1CCC2(CC1)OCCO2,?,-,-,-,12µM,-
CC(OC(=O)c1ccccc1Nc1ccc(SC(F)F)cc1)C(N)=O (stereo not given),-,-,-,-,-,?
COC(=O)CCN1CCC2CC1c1cc(Cl)ccc12 (stereo not given),.,-,.,.,.,.
CN(C(=O)COC(=O)c1ccc2c(=O)n3c(nc2c1)CCC3)c1ccccc1,-,-[11.6 µM],-,-,-,-
Cc1ccc2nc(-c3ccc(NC(=S)NC(=O)C(C)C)cc3)sc2c1,.,-,52.5,83.7,-,-
CC(=O)NC(c1ccccc1)c1nc(-c2cccs2)cs1 (stereo not given),.,-,.,.,.,.
CCOC(=O)c1c(CC(C)C)csc1NC(=O)COC(=O)C1=NNC(=O)CC1,?,-,.,.,-,-
CCN(CC)C(=O)CSc1nnc(CCCCCNC(=O)OC(C)(C)C)o1,10.4µM,-,-,-,?,-
CCCN1CCCC2Cc3nc(N)ncc3CC21 (stereo not given),12µM,.,.,.,-,.
CCOc1cc2c(cc1OCC)-n1cccc1C(c1ccc(OC)cc1)NC2 (stereo not given),?,-,-,-,?,-
COc1cccc(C2CCCCN2Cc2nc(-c3ccc(C)o3)oc2C)c1 (stereo not given),-,-,31,79,-,-
Cn1c(Br)nc2c1c(=O)n(Cc1ccccc1)c(=O)n2C,-,-,-,-,-,-
SMILES,Pf growth 96h,AMA1 RON2 block,Cycloheximide cs,Shiga inhibitor,Pf growth 48h,SARS PLP yeast
COc1ccc(Cc2nnc(NC(=O)c3cccc([N+](=O)[O-])c3C)s2)cc1,0.465µM,-,-,-,-,-
O=C(N/N=C1\CC2CC=CC12)c1ccccc1Cl (stereo not given),-,-,21,85,-,-
CCOC(=O)c1c(NC(=O)CSc2nnc(N)s2)sc(C)c1-c1ccc(C)cc1,10µM,-,-,-,?,-
COc1cc(-c2coc3c(C(=O)NCc4ccc(N(C)C)cc4)cccc23)ccc1O,.,32µM,.,.,.,.
CCN1CCN(c2ccc(NC(=O)c3ccc4c(c3)[nH]c(=O)n4Cc3ccc(OC)cc3)cc2)CC1,10.4µM,?,-,-,?,-
CC1(C)CC(=O)c2cnc(N3CCc4ccccc43)nc2C1,-,-,50.6,88.2,-,-
CCN(CC)S(=O)(=O)c1ccccc1/C=N\O,-,-,29,-,-,-
O=C(O)COc1ccccc1/C=N/NC(=O)CSc1nc2ccccc2n1Cc1ccc(Cl)cc1,?,-,-,-,15µM,-
CCN1CCN(Cc2ccc(NC(=O)Nc3ccc(SC)cc3)cc2)CC1,.,-,43.8,57.6,1.65µM,-
COc1ccc(S(=O)(=O)n2nc(OC(=O)c3ccc(C)cc3)cc2N)cc1,.,-,27,-,-,-
COc1ccccc1OCCNC(=O)CN(c1cccc(C)c1)S(=O)(=O)c1ccccc1,-,-,-,-,14.7µM,-
CCOc1ccc(NC(=O)CCC(=O)NNC(=O)c2ccco2)cc1,-,-,-,-,-,-
CCOC(=O)c1c(-c2ccccc2)csc1NC(=O)CSc1nnc(C)s1,?,-,-,-,2.9µM,-
CC1CCC(NC(=O)c2cc(S(=O)(=O)N3CCCCC3)ccc2N2CCOCC2)CC1 (stereo not given),?,-,.,.,9.3µM,-
COc1ccc(S(=O)(=O)Nc2ccccc2C(=O)NCc2cccnc2)cc1OC,-,-,-,-,-,-
CN(Cc1cccc(F)c1)C(=O)c1cc(S(=O)(=O)N2CCOCC2)ccc1N1CCCC1,?,-,.,.,?,-
CCc1nccn1S(=O)(=O)c1ccc(OC)c(C)c1C,-,-,-,-,.,-
CC(C(=O)c1ccc(-c2ccccc2)cc1)[n+]1cccc(C(N)=O)c1 (stereo not given),9.3µM,-,-,-,-,-
Cc1nnc(SCC(=O)OC2CC(C)CCC2C(C)C)[nH]c1=O (stereo not given),.,-,-,-,.,-
COc1ccc(N2C3=[N+](CC2(C)O)c2ccccc2CC3)cc1 (stereo not given),.,-,22,-,-,-
O=C(NC1CCCCC1)c1ccc(OC2CCN(Cc3ccccn3)CC2)cc1,-,-,-,-,?,-
CCOC(=O)C1C(=O)N(C)C2(C)CC1c1ccccc1O2 (stereo not given),?,-,-,-,-,-

# Source: PubChem
